Assays:
Assay in all cases: log2 ratio of Biotin-Ahx-Ub-VS probe labelling (fragment/DMSO); higher = less target engagement (more negative = stronger competition), active = hit call of the paper (q ≤ 0.05, log2 ratio ≤ -1)
Conditions in all cases: compound concentration: 200 uM; treatment time: 3 h
USP19 = target: T1, USP19 (UniProt O94966)
T1 sequence (whole entry): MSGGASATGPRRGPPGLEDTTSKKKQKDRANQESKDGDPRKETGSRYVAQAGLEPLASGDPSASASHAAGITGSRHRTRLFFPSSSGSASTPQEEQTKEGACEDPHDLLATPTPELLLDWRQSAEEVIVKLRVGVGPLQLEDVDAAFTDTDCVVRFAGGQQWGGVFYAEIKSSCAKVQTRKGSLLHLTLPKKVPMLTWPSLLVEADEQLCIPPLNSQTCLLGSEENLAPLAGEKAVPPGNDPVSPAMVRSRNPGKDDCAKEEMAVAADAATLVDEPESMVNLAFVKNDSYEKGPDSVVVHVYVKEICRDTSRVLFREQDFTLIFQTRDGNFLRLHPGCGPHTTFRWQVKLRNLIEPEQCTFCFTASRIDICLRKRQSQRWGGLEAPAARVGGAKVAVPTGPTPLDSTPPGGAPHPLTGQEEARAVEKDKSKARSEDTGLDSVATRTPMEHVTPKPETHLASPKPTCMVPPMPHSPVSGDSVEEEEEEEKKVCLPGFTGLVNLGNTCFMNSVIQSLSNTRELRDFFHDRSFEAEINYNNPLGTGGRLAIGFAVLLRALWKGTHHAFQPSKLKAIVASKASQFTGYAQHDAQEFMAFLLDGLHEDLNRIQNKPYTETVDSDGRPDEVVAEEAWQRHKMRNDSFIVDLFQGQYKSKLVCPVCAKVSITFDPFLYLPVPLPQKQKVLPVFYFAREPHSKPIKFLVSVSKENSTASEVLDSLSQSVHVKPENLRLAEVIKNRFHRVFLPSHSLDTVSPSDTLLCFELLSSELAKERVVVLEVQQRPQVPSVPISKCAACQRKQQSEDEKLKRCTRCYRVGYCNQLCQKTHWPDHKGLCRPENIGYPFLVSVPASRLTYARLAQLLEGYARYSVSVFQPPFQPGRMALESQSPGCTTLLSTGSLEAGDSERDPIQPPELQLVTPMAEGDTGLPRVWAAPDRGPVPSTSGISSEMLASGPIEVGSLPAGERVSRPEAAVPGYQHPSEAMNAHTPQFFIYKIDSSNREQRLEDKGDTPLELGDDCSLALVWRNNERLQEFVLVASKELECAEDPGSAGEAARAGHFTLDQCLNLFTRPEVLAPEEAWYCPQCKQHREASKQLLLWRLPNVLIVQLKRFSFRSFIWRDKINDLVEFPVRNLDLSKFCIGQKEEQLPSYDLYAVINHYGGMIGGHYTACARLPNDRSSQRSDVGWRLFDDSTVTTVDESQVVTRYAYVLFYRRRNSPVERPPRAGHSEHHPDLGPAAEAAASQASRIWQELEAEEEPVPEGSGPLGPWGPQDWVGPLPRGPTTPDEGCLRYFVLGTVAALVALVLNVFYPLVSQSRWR
Outline: (§1)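 HEK293T lysate in Tris/CHAPS/IGEPAL buffer with protease inhibitors (495 µg per sample) was given fragment at 200 µM or vehicle for 3 h, in triplicate. It then received Biotin-Ahx-Ub-VS at 0.5 µM final for 1 h. Labelled DUBs were NeutrAvidin-enriched, digested with LysC and trypsin, and run by diaPASEF LC-MS/MS. Values are average log2 fragment/vehicle ratios by unpaired t-test on global-median-normalised Spectronaut quantities of proteins with ≥2 unique peptides.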

USP22 = target: T2, USP22 (UniProt Q9UPT9)
T2 sequence (whole entry): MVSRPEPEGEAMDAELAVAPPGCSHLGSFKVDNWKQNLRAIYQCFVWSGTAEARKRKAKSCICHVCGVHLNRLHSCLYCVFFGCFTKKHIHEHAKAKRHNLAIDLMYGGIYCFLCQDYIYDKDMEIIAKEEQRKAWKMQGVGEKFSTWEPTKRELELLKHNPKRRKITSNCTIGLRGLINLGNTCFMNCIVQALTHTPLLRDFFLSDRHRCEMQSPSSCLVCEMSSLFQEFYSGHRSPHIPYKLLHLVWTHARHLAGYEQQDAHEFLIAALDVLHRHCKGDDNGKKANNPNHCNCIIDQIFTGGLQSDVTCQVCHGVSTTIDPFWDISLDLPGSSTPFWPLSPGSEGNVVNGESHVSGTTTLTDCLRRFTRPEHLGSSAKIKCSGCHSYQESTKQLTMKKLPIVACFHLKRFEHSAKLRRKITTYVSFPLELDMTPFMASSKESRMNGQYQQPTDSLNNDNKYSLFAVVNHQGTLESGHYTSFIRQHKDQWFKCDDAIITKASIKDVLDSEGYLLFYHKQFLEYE
Outline: as §1

USP24 = USP24 (UniProt Q9UPU5)
Chain of USP24 (Q9UPU5 whole entry): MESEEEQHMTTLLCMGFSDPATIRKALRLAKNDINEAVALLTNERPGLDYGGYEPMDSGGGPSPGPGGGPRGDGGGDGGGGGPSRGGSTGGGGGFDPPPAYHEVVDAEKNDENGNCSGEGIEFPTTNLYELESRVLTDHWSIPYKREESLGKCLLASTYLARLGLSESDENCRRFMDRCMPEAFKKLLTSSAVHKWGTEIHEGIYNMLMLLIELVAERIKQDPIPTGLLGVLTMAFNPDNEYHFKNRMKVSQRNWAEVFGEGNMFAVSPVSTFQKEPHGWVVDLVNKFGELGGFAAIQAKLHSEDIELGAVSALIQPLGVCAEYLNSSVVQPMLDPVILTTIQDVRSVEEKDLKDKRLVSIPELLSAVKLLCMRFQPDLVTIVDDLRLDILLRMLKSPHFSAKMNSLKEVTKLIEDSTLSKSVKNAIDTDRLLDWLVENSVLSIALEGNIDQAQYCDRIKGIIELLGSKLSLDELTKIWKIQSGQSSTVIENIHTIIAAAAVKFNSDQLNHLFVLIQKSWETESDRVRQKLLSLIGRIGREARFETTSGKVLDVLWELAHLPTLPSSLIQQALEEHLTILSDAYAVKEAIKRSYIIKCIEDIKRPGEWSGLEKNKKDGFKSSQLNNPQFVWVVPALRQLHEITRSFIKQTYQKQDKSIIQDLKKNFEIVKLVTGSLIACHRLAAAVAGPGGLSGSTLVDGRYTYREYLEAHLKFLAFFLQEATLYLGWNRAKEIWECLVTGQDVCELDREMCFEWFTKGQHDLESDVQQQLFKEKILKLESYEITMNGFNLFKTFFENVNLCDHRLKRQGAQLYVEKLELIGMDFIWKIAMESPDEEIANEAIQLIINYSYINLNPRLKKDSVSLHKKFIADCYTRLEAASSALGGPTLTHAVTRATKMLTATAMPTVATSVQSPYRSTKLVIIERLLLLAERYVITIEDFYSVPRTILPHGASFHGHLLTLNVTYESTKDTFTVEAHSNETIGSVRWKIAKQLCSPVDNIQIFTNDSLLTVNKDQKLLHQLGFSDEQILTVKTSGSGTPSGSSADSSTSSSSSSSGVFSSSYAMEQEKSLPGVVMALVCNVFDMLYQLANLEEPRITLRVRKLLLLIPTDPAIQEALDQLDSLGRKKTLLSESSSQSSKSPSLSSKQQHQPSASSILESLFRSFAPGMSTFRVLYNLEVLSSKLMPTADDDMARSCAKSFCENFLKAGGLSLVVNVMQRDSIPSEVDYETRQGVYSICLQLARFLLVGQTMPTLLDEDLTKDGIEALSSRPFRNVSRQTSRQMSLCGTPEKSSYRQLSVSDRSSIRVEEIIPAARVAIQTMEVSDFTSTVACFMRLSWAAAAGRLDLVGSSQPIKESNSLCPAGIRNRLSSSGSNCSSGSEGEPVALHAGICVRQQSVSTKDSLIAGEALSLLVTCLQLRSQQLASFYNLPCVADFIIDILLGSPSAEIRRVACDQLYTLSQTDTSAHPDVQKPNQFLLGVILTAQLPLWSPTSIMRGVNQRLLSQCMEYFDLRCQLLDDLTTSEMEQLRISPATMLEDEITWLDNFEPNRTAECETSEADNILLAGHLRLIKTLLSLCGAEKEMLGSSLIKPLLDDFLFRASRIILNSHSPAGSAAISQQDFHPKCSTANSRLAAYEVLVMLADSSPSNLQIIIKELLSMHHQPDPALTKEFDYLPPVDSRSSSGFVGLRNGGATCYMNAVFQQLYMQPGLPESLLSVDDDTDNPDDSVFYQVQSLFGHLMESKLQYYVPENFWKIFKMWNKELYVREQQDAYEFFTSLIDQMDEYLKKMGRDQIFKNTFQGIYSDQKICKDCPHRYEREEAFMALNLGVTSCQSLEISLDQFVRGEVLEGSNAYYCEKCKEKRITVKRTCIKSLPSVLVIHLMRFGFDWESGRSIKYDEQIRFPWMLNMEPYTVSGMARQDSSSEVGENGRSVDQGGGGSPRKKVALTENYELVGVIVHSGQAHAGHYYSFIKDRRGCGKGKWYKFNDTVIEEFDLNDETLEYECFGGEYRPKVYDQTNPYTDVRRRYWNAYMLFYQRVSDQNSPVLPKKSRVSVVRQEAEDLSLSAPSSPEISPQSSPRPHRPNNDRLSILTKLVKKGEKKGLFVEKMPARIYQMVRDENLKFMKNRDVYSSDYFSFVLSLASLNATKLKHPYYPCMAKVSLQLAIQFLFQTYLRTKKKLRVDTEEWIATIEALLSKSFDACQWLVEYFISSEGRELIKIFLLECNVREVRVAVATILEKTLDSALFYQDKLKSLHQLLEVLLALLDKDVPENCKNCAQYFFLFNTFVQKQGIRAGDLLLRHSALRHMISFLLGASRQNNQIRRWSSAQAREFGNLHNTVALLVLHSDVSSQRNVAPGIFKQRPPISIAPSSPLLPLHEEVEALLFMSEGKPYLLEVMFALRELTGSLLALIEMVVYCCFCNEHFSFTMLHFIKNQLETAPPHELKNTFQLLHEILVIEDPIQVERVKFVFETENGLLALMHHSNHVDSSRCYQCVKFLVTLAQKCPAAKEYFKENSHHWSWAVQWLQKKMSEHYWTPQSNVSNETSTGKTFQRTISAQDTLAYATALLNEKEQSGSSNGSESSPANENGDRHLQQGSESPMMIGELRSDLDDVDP
Outline: as §1

USP25 = target: T3, USP25 (UniProt Q9UHP3)
T3 sequence (whole entry): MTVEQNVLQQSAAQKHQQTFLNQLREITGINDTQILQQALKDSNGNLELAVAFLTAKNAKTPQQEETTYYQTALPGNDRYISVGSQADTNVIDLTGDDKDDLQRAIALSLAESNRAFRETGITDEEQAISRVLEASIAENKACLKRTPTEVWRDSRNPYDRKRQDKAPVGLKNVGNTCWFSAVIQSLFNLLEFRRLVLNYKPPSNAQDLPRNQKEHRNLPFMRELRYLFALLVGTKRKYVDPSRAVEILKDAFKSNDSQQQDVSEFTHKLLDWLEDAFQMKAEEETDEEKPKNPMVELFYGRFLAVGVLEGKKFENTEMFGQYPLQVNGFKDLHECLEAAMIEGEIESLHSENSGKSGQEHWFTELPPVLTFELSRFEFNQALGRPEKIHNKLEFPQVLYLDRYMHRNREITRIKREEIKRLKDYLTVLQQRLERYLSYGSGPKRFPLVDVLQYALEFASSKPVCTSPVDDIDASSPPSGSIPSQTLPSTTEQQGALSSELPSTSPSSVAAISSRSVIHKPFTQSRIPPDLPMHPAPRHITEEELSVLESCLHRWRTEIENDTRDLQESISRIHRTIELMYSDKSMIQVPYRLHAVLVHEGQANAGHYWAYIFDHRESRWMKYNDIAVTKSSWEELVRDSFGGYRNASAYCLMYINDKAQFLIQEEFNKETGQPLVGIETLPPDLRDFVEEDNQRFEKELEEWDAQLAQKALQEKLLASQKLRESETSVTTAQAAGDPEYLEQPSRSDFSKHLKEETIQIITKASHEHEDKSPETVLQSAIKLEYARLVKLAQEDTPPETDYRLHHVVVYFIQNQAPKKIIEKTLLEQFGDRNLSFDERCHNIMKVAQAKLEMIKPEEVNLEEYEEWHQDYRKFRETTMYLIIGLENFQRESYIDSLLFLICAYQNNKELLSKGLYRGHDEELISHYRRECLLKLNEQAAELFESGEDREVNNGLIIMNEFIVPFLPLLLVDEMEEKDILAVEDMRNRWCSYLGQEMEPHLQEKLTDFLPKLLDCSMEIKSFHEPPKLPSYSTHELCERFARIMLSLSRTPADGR
Outline: as §1

USP28 = target: T4, USP28 (UniProt Q96RU2)
T4 sequence (whole entry): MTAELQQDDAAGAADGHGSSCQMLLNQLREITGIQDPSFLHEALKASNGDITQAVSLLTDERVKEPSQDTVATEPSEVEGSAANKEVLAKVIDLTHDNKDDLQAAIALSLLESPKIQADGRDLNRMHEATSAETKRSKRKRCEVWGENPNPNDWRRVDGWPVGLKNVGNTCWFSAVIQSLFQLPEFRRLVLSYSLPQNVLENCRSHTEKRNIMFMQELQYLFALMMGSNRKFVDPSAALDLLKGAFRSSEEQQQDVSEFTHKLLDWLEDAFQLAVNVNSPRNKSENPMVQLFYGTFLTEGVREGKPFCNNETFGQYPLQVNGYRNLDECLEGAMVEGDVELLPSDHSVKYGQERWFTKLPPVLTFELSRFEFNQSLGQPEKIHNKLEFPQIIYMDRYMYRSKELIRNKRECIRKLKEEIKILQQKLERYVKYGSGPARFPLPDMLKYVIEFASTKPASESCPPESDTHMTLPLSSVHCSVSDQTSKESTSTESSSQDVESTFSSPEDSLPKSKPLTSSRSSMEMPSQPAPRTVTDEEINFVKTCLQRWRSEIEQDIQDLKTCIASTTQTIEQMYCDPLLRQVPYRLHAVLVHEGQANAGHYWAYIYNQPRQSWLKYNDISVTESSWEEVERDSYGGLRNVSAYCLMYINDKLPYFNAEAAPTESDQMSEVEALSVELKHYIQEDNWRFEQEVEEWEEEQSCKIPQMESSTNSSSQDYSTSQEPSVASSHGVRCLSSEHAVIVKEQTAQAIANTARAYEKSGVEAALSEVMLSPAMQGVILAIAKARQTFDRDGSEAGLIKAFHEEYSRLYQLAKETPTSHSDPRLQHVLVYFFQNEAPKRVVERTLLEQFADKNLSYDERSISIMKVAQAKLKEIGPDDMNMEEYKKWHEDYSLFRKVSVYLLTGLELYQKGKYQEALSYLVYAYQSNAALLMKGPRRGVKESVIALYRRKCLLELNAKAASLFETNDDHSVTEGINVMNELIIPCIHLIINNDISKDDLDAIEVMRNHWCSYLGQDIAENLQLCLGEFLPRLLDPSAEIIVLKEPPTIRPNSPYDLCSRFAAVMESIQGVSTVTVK
Outline: as §1

Measured: log2 ratio of Biotin-Ahx-Ub-VS probe labelling

CN(CCc1ncc(Br)cn1)C(=O)CCl.Cl
inactive: USP19 -0.155 | USP22 -0.0976 | USP24 -0.487 | USP25 -0.445 | USP28 -0.622
